The values that follow come from the supplement of paper PMC6555819.

The test system of the first assay is RXRa homodimer (NR concentration 180 nM). Kind of assay: PBM binding z-score (relative to random genomic background probes); higher = stronger binding; sequences stand for … in GC…GCGATTGACAGCGTAGAATGAAGG
In short, it runs like this:
(§1)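 The probes on custom Agilent 4×180K protein-binding microarrays were double-stranded, with 34-nt variable regions bearing direct-repeat seeds, single-nucleotide variants, half-site ablations and random human genomic background sequences. Incubation lasted 1 h with ligand-free nuclear receptor dimers in PBS pH 7.4, 2% milk, 0.02% Triton X-100, 1 mM DTT, 0.2 mg/mL BSA and 0.4 mg/ml salmon testes DNA. Antibodies against each partner (one per run) detected bound dimers, and fluorescence scans were regression-normalized. Binding z-scores take the random background probes as reference.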
Sequence GATACAGGCTCAGCTAGAGGCCAGAGTATGGAAA yielded a PBM binding z-score of -0.529.
ACTTACGGGTCAACGAGGTTATGGCACGCGTATA yielded a PBM binding z-score of 6.57.
Still for that read-out and setting: to TCTTGTAGATCAATAGAGGTGAAGAAAGTGCGCT belongs 0.577.
CGAACTAGGTCATTGACAGAACAGTGAATAGTAA showed a PBM binding z-score of 2.46.
TCTAGTTAGTCACGGAGGTCACACACGACGGGTA: the PBM binding z-score is 4.28.
CCTGCTAGGTCATGGCCAGCTAATCTACAGTATG registered a PBM binding z-score of 2.92.
Same read-out and setting: in the case of ATCTCAAGGTAACCAAGTTCAGTGAATGCCGAAC it was 0.816; in that of CCTAGCAGGCTAATCTGGGTCACTCAAGGCTTGA, 0.687; in that of CCTACCGGGCCAAAGGTCATTGATTCCAATGCTC, 6.64.
TCTAGTTGGTCACGGATGTCACACACGACGGGTA returned a PBM binding z-score of 1.15.
Turning to CAAACTAGGTCAAAGCTCAAAGTCGAGCCAACCA, the PBM binding z-score was found to be 3.7.
TGAATGAGGATATAAGATCAGGGAACGTTGCAAA displayed a PBM binding z-score of 0.189.
On to TCTCGGAGGACACGAATGGTCAGAGCTCGACATC, for which the PBM binding z-score turned out to be 0.156.
With CCTACTGGGCCAAAAAGGTCATCGATGCCGATAA, the PBM binding z-score came to 5.25.
Sequence ATCTCTAGGTAACAAGTTCTGTGAAAGAGAGGAC yielded a PBM binding z-score of 0.105.
Take CGTACAAGGTCAATGCTAGGTCAGTGAAAGCATT: the PBM binding z-score amounted to 6.04.
On the same count and under the same terms, to ACTCGAAGGACAAAGGTCAGAGCTACGCCAGTGA belongs 4.69; to CCTGCTAGGTCAATGGCCAGCTAAAGCAGCTCGC, 1.79; to TCTAGCAGGCCAGAGGGTCGCTCAAGAGGTACGG, 0.375.
The sequence ATACCGAGGTGATCGTGAGGTCGTTGATACTAAC yielded a PBM binding z-score of 1.91.
Turning to CGTGCTAGGTCATGGTCAGCTAATCTACAGTATG, the PBM binding z-score was found to be 2.75.
On to CGAACGAGGGCATGTGTTGATAGCAAATGCCGAT, for which the PBM binding z-score is 0.745.
On to CCTAGCAGGCCAATCTGGGGCACTCAAGGCTTGA, for which the PBM binding z-score was -0.29.
CCGACTGGGGCAGAAGGGTTACCATACCATCCGG yielded a PBM binding z-score of 0.641.
Regarding ATCTCTAGGTAAAGATAGTTCAGTGGATGCAAAT, the PBM binding z-score turned out to be 0.17.
The same measure, in the same setting: in the case of CGAATTAGGTCATTGACAGGACAGTGAATAGTAA it was 2.53.
On the same count and under the same terms, in the case of GTACCAAGGTGAATACGTCGTTGATGAGTAGGCG it was 0.56; in that of ATATGTAGGTTACATCCGGGTGATTCAGGCTATG, 1.27.
As to CCTAGTTGGTCTGGAGGTCACACACCGGATATGA, the PBM binding z-score is 4.63.
AACGAAAGGTCGAGGTGAGTATAGAGAAAGGGAA: the PBM binding z-score was 5.03.
Consider CGAACTAGGTCAAGGACAGTGGATCTCCGCACGC, for which the PBM binding z-score was determined as 2.41.
Turning to ATTACAGGGTCATCGTAGGCCAGAGTACGCACAG, the PBM binding z-score is 6.79.
In turn, ATCGAAAGGTAGACGAGGTGAGTATACACCGTTT came in with a PBM binding z-score of 0.582.
The same measure, in the same setting: in the case of TTACCAAGGTGAAGGTCGTTGAACCCTCTGTAGA it was 3; in that of CCTCGGAGGACAGCAGGTCAGAGCTGTCCGCTTT, 0.242; in that of TCTATTACTTGATTAGGGCAACCGAAACAGCGGA, 0.781.
The sequence AGAAGGAGGTTACCAAAGATCAGGGAAACGCTTG gave a PBM binding z-score of 2.27.
Sequence CGTCACAGTTCAACTAAGGTAACGTAAAGCACGC returned a PBM binding z-score of 2.76.
As to GCTAGTAGGCCATTTGGGTCACTCAATGACGGGC, the PBM binding z-score was 0.766.

Another assay concerns THRa:RXRa (NR concentration 90 nM, RXRa partner concentration 90 nM). The description is as above. The gist of the method: as §1
GATACAGGCTCAGCTAGAGGCCAGAGTATGGAAA came in with a PBM binding z-score of -1.13.
As to ACTTACGGGTCAACGAGGTTATGGCACGCGTATA, the PBM binding z-score was found to be 4.04.
Turning to TCTTGTAGATCAATAGAGGTGAAGAAAGTGCGCT, the PBM binding z-score came out at 2.59.
The sequence CGAACTAGGTCATTGACAGAACAGTGAATAGTAA showed a PBM binding z-score of 2.47.
For TCTAGTTAGTCACGGAGGTCACACACGACGGGTA, the PBM binding z-score worked out at 3.56.
Still for that read-out and setting: in the case of CCTGCTAGGTCATGGCCAGCTAATCTACAGTATG it was 3.02; in that of ATCTCAAGGTAACCAAGTTCAGTGAATGCCGAAC, 2.24; in that of CCTAGCAGGCTAATCTGGGTCACTCAAGGCTTGA, 3.19.
Take CCTACCGGGCCAAAGGTCATTGATTCCAATGCTC: the PBM binding z-score stood at 3.68.
TCTAGTTGGTCACGGATGTCACACACGACGGGTA yielded a PBM binding z-score of 0.409.
CAAACTAGGTCAAAGCTCAAAGTCGAGCCAACCA: the PBM binding z-score turned out to be 2.39.
With TGAATGAGGATATAAGATCAGGGAACGTTGCAAA, the PBM binding z-score stood at 0.534.
TCTCGGAGGACACGAATGGTCAGAGCTCGACATC showed a PBM binding z-score of 1.01.
As to CCTACTGGGCCAAAAAGGTCATCGATGCCGATAA, the PBM binding z-score worked out at 3.28.
The sequence ATCTCTAGGTAACAAGTTCTGTGAAAGAGAGGAC displayed a PBM binding z-score of 1.12.
The same measure, in the same setting: to CGTACAAGGTCAATGCTAGGTCAGTGAAAGCATT belongs 4.45; to ACTCGAAGGACAAAGGTCAGAGCTACGCCAGTGA, 3.02.
Sequence CCTGCTAGGTCAATGGCCAGCTAAAGCAGCTCGC had a PBM binding z-score of 1.98.
For the sequence TCTAGCAGGCCAGAGGGTCGCTCAAGAGGTACGG, the PBM binding z-score is -0.276.
Still for that read-out and setting: in the case of ATACCGAGGTGATCGTGAGGTCGTTGATACTAAC it was 3.52.
On the same count and under the same terms, in the case of CGTGCTAGGTCATGGTCAGCTAATCTACAGTATG it was 3.12.
For CGAACGAGGGCATGTGTTGATAGCAAATGCCGAT, the PBM binding z-score amounted to 1.03.
For CCTAGCAGGCCAATCTGGGGCACTCAAGGCTTGA, the PBM binding z-score is 1.65.
CCGACTGGGGCAGAAGGGTTACCATACCATCCGG registered a PBM binding z-score of 0.0428.
In turn, ATCTCTAGGTAAAGATAGTTCAGTGGATGCAAAT yielded a PBM binding z-score of 0.667.
The sequence CGAATTAGGTCATTGACAGGACAGTGAATAGTAA returned a PBM binding z-score of 3.33.
The sequence GTACCAAGGTGAATACGTCGTTGATGAGTAGGCG displayed a PBM binding z-score of 1.19.
Sequence ATATGTAGGTTACATCCGGGTGATTCAGGCTATG returned a PBM binding z-score of 2.07.
For the sequence CCTAGTTGGTCTGGAGGTCACACACCGGATATGA, the PBM binding z-score amounted to 3.67.
Sequence AACGAAAGGTCGAGGTGAGTATAGAGAAAGGGAA had a PBM binding z-score of 2.96.
Regarding CGAACTAGGTCAAGGACAGTGGATCTCCGCACGC, the PBM binding z-score is 3.05.
For the sequence ATTACAGGGTCATCGTAGGCCAGAGTACGCACAG, the PBM binding z-score is 4.86.
In the case of ATCGAAAGGTAGACGAGGTGAGTATACACCGTTT, the PBM binding z-score is 2.01.
The same measure, in the same setting: to TTACCAAGGTGAAGGTCGTTGAACCCTCTGTAGA belongs 2.74; to CCTCGGAGGACAGCAGGTCAGAGCTGTCCGCTTT, 1.74; to TCTATTACTTGATTAGGGCAACCGAAACAGCGGA, 0.792.
On the same count and under the same terms, to AGAAGGAGGTTACCAAAGATCAGGGAAACGCTTG belongs 1.73; to CGTCACAGTTCAACTAAGGTAACGTAAAGCACGC, 5.11; to GCTAGTAGGCCATTTGGGTCACTCAATGACGGGC, 1.75.
